Measurements published in PubChem BioAssay.
Results filed as inconclusive are left out. The source made the active and inactive calls.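 Rule for the calls, unless noted: active = normalized viability below 100% at a tested concentration; inactive = the rest.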

Assays:
[1] = growth inhibition of DIPG glioma cells, dose response, cell-based, SU-DIPG-IV, MIPE4.0, CellTiter-Glo, qHTS (AID 1347063; cut-off not given, nearly all actives have AC50 up to about 30 µM;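 note: compound exposure lasted 48 hours before the viability readout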); conditions: SU-DIPG-IV viability, CellTiter-Glo ATP luminescence
[2] = growth inhibition of DIPG glioma cells, dose response, cell-based, SU-DIPG-XIII, MIPE5.0, CellTiter-Glo, qHTS (AID 1347064; cut-off not given, nearly all actives have AC50 up to about 23 µM;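 for AC50: cells exposed to compound for 48 hours before the viability read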); conditions: SU-DIPG-XIII viability, CellTiter-Glo ATP luminescence
[3] = viability loss in pontine glioma line – cell-based, SU-DIPG-XXV, MIPE5.0, CellTiter-Glo, qHTS, dose response (AID 1347065; cut-off not given, nearly all actives have AC50 up to about 26 µM;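 note: cells exposed to compound for 48 hours before ATP readout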); conditions: CellTiter-Glo ATP luminescence
[4] = JHH-DIPG-1 glioma cell viability, MIPE5.0 library, CellTiter-Glo luminescence, qHTS (AID 1347067; cut-off not given, nearly all actives have AC50 up to about 26 µM;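 note: cells exposed to compound for 48 hours before readout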); conditions: JHH-DIPG-1 glioma viability, CellTiter-Glo ATP luminescence
[5] = sensitizers of A549 cells to miR-34 induction, primary screen, imaging, A549 dox-inducible miR-34, nuclei and caspase counts (AID 1347080;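 active = compounds whose cell count with miR-34 switched on is under 0.7 times the count with it off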); conditions: A549 miR-34 inducible, Hoechst nuclei count, 48 h
[6] = modifiers of HSF1 nuclear foci, imaging, Selleck Cancer Library (AID 1347162; in the data active = plate-normalised HSF1 focus index below about 0.46); conditions: human cells, at 10 µM; SSMD: measured here: HSF1 foci SSMD mean; cell count: measured here: cell number; plate-normalised HSF1 focus index: stronger effect = lower value
[7] = survival rescue of mitochondrial mutant cells in low glucose, primary screen, MELAS cybrids, Rieske KO mouse fibroblasts, CellTiter-Glo (AID 1508586;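 active = mean z-score across replicates of 1.96 or higher in either the MELAS or the Rieske mutant cell line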;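 note: z relative to plate mean and SD of compound and empty wells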)
[8] = ovarian cancer cell viability with rucaparib, profiling panel, oncology-focused library, rucaparib conditional (AID 1508598); conditions: patient-derived ovarian cancer cells, CellTiter-Glo viability, 144 h, stronger effect = lower value
[9] = SU-DIPG-VI glioma cell viability, MIPE4.0 library, CellTiter-Glo luminescence, qHTS (AID 1347066; cut-off not given, nearly all actives have AC50 up to about 30 µM;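 note: cells exposed to compound for 48 hours before readout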); conditions: CellTiter-Glo ATP luminescence
[10] = SU-DIPG-XXV glioma cell viability, MIPE5.0 library, qHTS (AID 1347068; cut-off not given, nearly all actives have IC50 up to about 30 µM;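 for IC50: cells exposed to compound for 48 hours before viability readout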)
[11] = growth inhibition of DIPG glioma cells, dose response, cell-based, JHH-DIPG-1, MIPE4.0, CellTiter-Glo, qHTS (AID 1347062; cut-off not given, nearly all actives have AC50 up to about 27 µM;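 for AC50: cells exposed to compound for two days before readout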); conditions: JHH-DIPG-1 viability, CellTiter-Glo ATP luminescence
[12] = stronger effect = lower value, cell number ratio, induced over uninduced
[13] = measured here: relative caspase fold change +Dox/-Dox
[14] = measured here: total cells with miR-34 induction, stronger effect = lower value
[15] = measured here: total cells without miR-34 induction
[16] = MELAS cybrid survival, CellTiter-Glo 48 h, stronger effect = higher value
[17] = Rieske KO mouse fibroblast survival, CellTiter-Glo 72 h
[18] = at 0.000305 µM, OCI-C5x cells, with rucaparib 10 µM, 100% = cells with rucaparib alone
[19] = at 0.000305 µM, OCI-C5x cells, without rucaparib
[20] = at 0.000305 µM, OCI-P5x cells, with rucaparib 20 µM, 100% = cells with rucaparib alone
[21] = at 0.000305 µM, OCI-P5x cells, without rucaparib
[22] = at 0.00122 µM, OCI-C5x cells, with rucaparib 10 µM, 100% = cells with rucaparib alone
[23] = at 0.00122 µM, OCI-C5x cells, without rucaparib
[24] = at 0.00122 µM, OCI-P5x cells, with rucaparib 20 µM, 100% = cells with rucaparib alone
[25] = at 0.00122 µM, OCI-P5x cells, without rucaparib
[26] = at 0.00488 µM, OCI-C5x cells, with rucaparib 10 µM, 100% = cells with rucaparib alone
[27] = at 0.00488 µM, OCI-C5x cells, without rucaparib
[28] = at 0.00488 µM, OCI-P5x cells, with rucaparib 20 µM, 100% = cells with rucaparib alone
[29] = at 0.00488 µM, OCI-P5x cells, without rucaparib
[30] = at 0.0195 µM, OCI-C5x cells, with rucaparib 10 µM, 100% = cells with rucaparib alone
[31] = at 0.0195 µM, OCI-C5x cells, without rucaparib
[32] = at 0.0195 µM, OCI-P5x cells, with rucaparib 20 µM, 100% = cells with rucaparib alone
[33] = at 0.0195 µM, OCI-P5x cells, without rucaparib
[34] = at 0.0781 µM, OCI-C5x cells, with rucaparib 10 µM, 100% = cells with rucaparib alone
[35] = at 0.0781 µM, OCI-C5x cells, without rucaparib
[36] = at 0.0781 µM, OCI-P5x cells, with rucaparib 20 µM, 100% = cells with rucaparib alone
[37] = at 0.0781 µM, OCI-P5x cells, without rucaparib
[38] = at 0.313 µM, OCI-C5x cells, with rucaparib 10 µM, 100% = cells with rucaparib alone
[39] = at 0.313 µM, OCI-C5x cells, without rucaparib
[40] = at 0.313 µM, OCI-P5x cells, with rucaparib 20 µM, 100% = cells with rucaparib alone
[41] = at 0.313 µM, OCI-P5x cells, without rucaparib
[42] = at 1.25 µM, OCI-C5x cells, with rucaparib 10 µM, 100% = cells with rucaparib alone
[43] = at 1.25 µM, OCI-C5x cells, without rucaparib
[44] = at 1.25 µM, OCI-P5x cells, with rucaparib 20 µM, 100% = cells with rucaparib alone
[45] = at 1.25 µM, OCI-P5x cells, without rucaparib
[46] = at 5 µM, OCI-C5x cells, with rucaparib 10 µM, 100% = cells with rucaparib alone
[47] = at 5 µM, OCI-C5x cells, without rucaparib
[48] = at 5 µM, OCI-P5x cells, with rucaparib 20 µM, 100% = cells with rucaparib alone
[49] = at 5 µM, OCI-P5x cells, without rucaparib

Cc1nc(N)sc1-c1ccnc(Nc2ccc(N3CCOCC3)cc2)n1
inactive: fold change [5, 12] 0.855 | plate-normalised HSF1 focus index [6] 1.12 | z-score [7, 16] 1.86 | viability [8, 18] 109% | viability [8, 19] 111% | viability [8, 20] 125% | viability [8, 21] 120% | viability [8, 22] 110% | viability [8, 23] 112% | viability [8, 24] 115% | viability [8, 25] 120% | viability [8, 26] 104% | viability [8, 27] 112% | viability [8, 28] 117% | viability [8, 29] 124% | viability [8, 30] 104% | viability [8, 32] 116% | viability [8, 33] 113% | viability [8, 34] 109% | viability [8, 35] 108% | viability [8, 36] 115% | viability [8, 37] 115% | viability [8, 38] 109% | viability [8, 39] 110% | viability [8, 40] 116% | viability [8, 41] 113% | viability [8, 42] 101% | viability [8, 43] 113% | viability [8, 44] 113% | viability [8, 45] 111% | viability [8, 46] 107% | viability [8, 47] 108% | viability [8, 49] 102%
1470: cell count [5, 15]
3.31: SSMD [6]
active: AC50 [1] 20.9 µM | AC50 [2] 5.9 µM | AC50 [3] 2.63 µM | AC50 [4] 14.8 µM | viability [8, 31] 95.4% | viability [8, 48] 97%
7110: cell count [6]
1260: cell count [5, 14]
1.29: fold change [5, 13]
-0.218: z-score [7, 17]

Cn1cc(-c2cnn3c(N)c(Br)c([C@@H]4CCCNC4)nc23)cn1
active: AC50 [1] 2.09 µM
inactive: outcome [4]

O=C(O)c1ccc(CCCc2ccc(OCCc3ccc(F)cc3)cc2)o1
inactive: outcome [2]

C[C@@H](N)c1ccc(C(=O)Nc2ccnc3[nH]ccc23)cc1
inactive: outcome [9]
active: AC50 [1] 0.418 µM | IC50 [10] 18.6 µM

CCNC(=O)Nc1ccc(Oc2ncnc(N)c2/C=N/OC)cc1Cl
inactive: outcome [11] | outcome [9] | outcome [10]

Cc1c(C(=O)Nc2ccc(N3C[C@@H](C)O[C@@H](C)C3)nc2)cccc1-c1ccc(OC(F)(F)F)cc1
-6.97: SSMD [6]
6140: cell count [6]
inactive: plate-normalised HSF1 focus index [6] 0.637
active: AC50 [1] 20.9 µM | AC50 [3] 20.9 µM | AC50 [4] 23.5 µM

CC(C)(C)Cn1c(N)nc2ccc(-c3[nH]c(C(C)(C)C)nc3-c3ccc(F)cc3)nc21
5700: cell count [5, 15]
0.864: fold change [5, 13]
5480: cell count [5, 14]
0.553: z-score [7, 17]
inactive: fold change [5, 12] 0.962 | z-score [7, 16] -0.234 | viability [8, 18] 114% | viability [8, 19] 115% | viability [8, 21] 104% | viability [8, 22] 112% | viability [8, 23] 110% | viability [8, 24] 101% | viability [8, 25] 107% | viability [8, 26] 110% | viability [8, 27] 121% | viability [8, 28] 108% | viability [8, 29] 110% | viability [8, 30] 103% | viability [8, 31] 112% | viability [8, 32] 103% | viability [8, 33] 107% | viability [8, 35] 117% | viability [8, 36] 101% | viability [8, 37] 109% | viability [8, 39] 121% | viability [8, 40] 103% | viability [8, 41] 105% | viability [8, 42] 108% | viability [8, 43] 140% | viability [8, 45] 104% | viability [8, 46] 175% | viability [8, 47] 175%
active: AC50 [1] 26.4 µM | AC50 [3] 26.3 µM | AC50 [9] 20.9 µM | AC50 [4] 20.9 µM | viability [8, 20] 99.8% | viability [8, 34] 96.9% | viability [8, 38] 94.5% | viability [8, 44] 99.8% | viability [8, 48] 90.5% | viability [8, 49] 92.5%

COc1ccc2c(c1OC)C(=O)OC2[C@H]1c2c(cc3c(c2OC)OCO3)CCN1C (stereo partly drawn)
active: AC50 [11] 1.87 µM
